This is a sample that favours compounds with a hit; in the whole collection about 31% have one here.
CYP2C19 inhib = human CYP2C19 inhibition; P33261; CYP2C19 Supersomes, luciferin-H EGE luminescence, 30 min; inhibition, % at 5 µM; 96,000 compounds, 21% hits; AID 778;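 active = CYP2C19 inhibition above a set limit at 5 µM in the primary screen, cut at about 50% in these data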
CYP2C19 act = increases human CYP2C19 enzyme activity; P33261; recombinant CYP2C19, luciferin-H EGE luminescence; hits give high values; 0 = fully inhibited enzyme, 1 = untreated enzyme; activation factor at 5 µM; 96,000 tested, under 10 active;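 active = activation factor of at least 2 at 5 µM in the primary screen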
CYP2C9 act = activators of human CYP2C9; P11712; recombinant CYP2C9, luciferin-H conversion, luminescence; hits give high values; factor 1 = untreated enzyme, 0 = blocked; activation factor at 5 µM; 96,000 compounds, 1.4% hits; AID 1024;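 active = activation factor of 2 or more for CYP2C9 at a 5 µM dose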
Target sequence (P11712 whole entry, looked up): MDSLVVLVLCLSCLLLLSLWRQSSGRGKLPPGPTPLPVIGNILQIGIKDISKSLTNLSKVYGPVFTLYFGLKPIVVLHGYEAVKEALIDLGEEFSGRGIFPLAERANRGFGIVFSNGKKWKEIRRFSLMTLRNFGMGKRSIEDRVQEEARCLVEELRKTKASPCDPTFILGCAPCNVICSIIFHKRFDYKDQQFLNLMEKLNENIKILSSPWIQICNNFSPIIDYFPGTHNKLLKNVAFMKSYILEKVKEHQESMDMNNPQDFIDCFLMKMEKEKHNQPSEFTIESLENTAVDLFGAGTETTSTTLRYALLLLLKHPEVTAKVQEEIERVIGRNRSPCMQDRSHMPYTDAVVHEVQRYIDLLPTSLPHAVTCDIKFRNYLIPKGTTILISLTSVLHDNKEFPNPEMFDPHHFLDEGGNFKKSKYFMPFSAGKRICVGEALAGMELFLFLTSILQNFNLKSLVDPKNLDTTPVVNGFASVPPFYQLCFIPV
CYP2C9 inhib = blocks human cytochrome P450 2C9 | AID 777 | inhibition, % at 5 µM | CYP2C9 Supersomes, luciferin-H conversion, luminescence | 96,000 compounds, 20% hits;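 active = blocking of liver enzyme CYP2C9 beyond about 50% at 5 µM, limit read from the data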
PLAP activator = activators of human placental alkaline phosphatase | 96,000 compounds, 1.2% hits | activation fold at 20 µM | P05187 | purified PLAP enzyme, luminescent substrate read-out; hits give high values | AID 696; in the data active = activation fold above about 2
A number is an active result; – = inactive; · = no result given.

SMILES	CYP2C19 inhib	CYP2C19 act	CYP2C9 act	CYP2C9 inhib	PLAP activator
COc1ccc2nc(SCc3nc(N)nc(Nc4ccccc4)n3)[nH]c2c1	81.3	–	–	98.2	2.5
O=C(Nc1nnc(SCc2ccc(Cl)cc2)s1)C1CCCO1 (stereo not given)	–	–	–	73.4	–
CCc1cccc2c(C#N)cn(CCOc3ccccc3OC)c12	–	–	–	–	–
O=C(CCn1c(=O)oc2ccccc21)N1CCN(c2ccccc2F)CC1	73	–	–	–	–
COc1ccc(Cl)cc1C(=O)Nc1nnn(C)n1	–	–	2	–	–
CSc1ncccc1-c1nc2ccccc2[nH]1	–	–	–	–	–
Clc1ccc(OCc2nc(-c3ccncc3)no2)c(Br)c1	94.3	–	–	94.7	–
CCCNC(=O)CC1C(=O)N(Cc2ccccc2)C(C)c2nc3ccccc3n21 (stereo not given)	67.3	–	–	–	–
Cc1ccc2c(c1)c(CC(=O)Nc1ccc(C)c(F)c1)c(C(=O)O)n2C	–	–	–	84	–
COCCn1c(CCC(=O)O)nc2c1c(=O)[nH]c(=O)n2CC(C)C	–	–	–	–	–
CC1CCCC(NC(=O)COC(=O)COc2ccc(Cl)cc2)C1C (stereo not given)	–	–	–	–	–
CCn1c(SCC(=O)N2CCN(c3ccccc3F)CC2)nnc1-c1ccoc1C	53.6	–	–	52.9	–
O=C1NC(=O)c2cc(NC(=O)C3CCCO3)ccc21 (stereo not given)	–	–	–	86.2	–
COc1ccc(O)c(-c2[nH]ncc2C(=O)c2ccccc2C)c1	90	–	–	87	·
COc1ccc(-c2cc(-c3cc(F)ccc3O)[nH]n2)cc1OC	–	–	–	–	–
CCOC(=O)c1ccc(N2C(=O)CC(Nc3ccc(CCO)cc3)C2=O)cc1 (stereo not given)	–	–	–	–	–
O=C(COc1ccc(Cl)cc1)NC1CCSC1=O (stereo not given)	65.4	–	–	–	–
CCOc1ccc(CCNC(=O)CN2CCN(Cc3ccccc3F)C2=O)cc1OCC	–	–	–	–	–
COc1ccc(OC)c(C2C(C#N)=C(N)Oc3c2c(C)nn3-c2cccc(Cl)c2)c1 (stereo not given)	82.6	–	–	98.5	–
CCN(CCNC(=O)CCCn1nc(C)n2c(cc3sccc32)c1=O)c1ccccc1	–	–	–	–	–
O=C1Nc2ccccc2/C1=N/c1sc2c(c1C(=O)NCCc1ccccc1)CCCC2	–	–	–	–	–
CCCCN(CCCNc1ncnc2nc[nH]c12)c1ccccc1	–	–	–	56	–
CCOc1cccc(-c2nnc3sc(COc4ccccc4)nn23)c1	–	–	–	–	–
CCOc1nc(S(=O)(=O)c2ccc(C)cc2)c(Cl)s1	83	–	–	–	–
O=C(c1ccc(Br)cc1)N1CCCC1	–	–	–	–	–
SMILES	CYP2C19 inhib	CYP2C19 act	CYP2C9 act	CYP2C9 inhib	PLAP activator
COC(=O)c1c(CCl)noc1C(=O)NCC1CCCO1 (stereo not given)	–	–	–	–	–
CCCCCCC1CC(C)(/C(C)=N/NC(N)=O)OC1=O (stereo not given)	–	–	–	–	–
CN1CCN(S(=O)(=O)c2cc([N+](=O)[O-])ccc2N2CCCCCC2)CC1	56	–	–	–	–
Cc1ccc(-c2nnn(CC(=O)O)n2)cc1	–	–	–	–	–
CSc1ccc(S(=O)(=O)NC2CCCCCC2)cc1	95	–	–	–	–
CCN(Cc1ccccc1)C(=O)c1ccccc1C	55.8	–	–	–	–
CCCCC(CC)CNS(=O)(=O)c1ccc2c(c1)CCN2C(=O)CCC(=O)O (stereo not given)	–	–	–	–	–
COC(=O)c1cccc(CSc2nnc(C)s2)c1	62.5	–	–	–	–
COc1ccc2ccccc2c1/C=N/O	–	–	–	–	–
COc1ccccc1NC(=O)Cc1noc(CN(C)Cc2cccs2)n1	78	–	–	–	–
CN(C)c1ncnc2c1NC1=C(S2)C(=NCCCC(=O)O)CC(C)(C)C1	–	–	–	–	2
O=C(NC(C(=O)N/N=C/c1c2ccccc2cc2ccccc12)c1n[nH]c(=O)c2ccccc12)c1ccccc1 (stereo not given)	–	–	–	–	–
CCn1c2ccccc2c2nnc(SCC(=O)Nc3cc(C)on3)nc21	–	–	–	–	–
CC(=O)NCC(=O)OCC(=O)c1ccc(C)c(C)c1	–	–	–	–	–
CC(CC(=O)c1cccs1)CC(=O)c1cccs1	100.3	–	–	93.3	–
CN1C(=O)CSC1=NCC12CC3CC(CC(C3)C1)C2	–	–	–	–	–
O=C(O)c1cccc(COc2ccc(CO)cc2Cl)c1	99	–	–	94	–
Cc1cc(C)c2c(n1)nn1c(NCCCn3ccnc3)cc(C)nc21	69	–	–	96	2.5
CCc1ccc(C2CC(c3ccccc3)n3ncnc3N2)cc1 (stereo not given)	88	–	–	–	–
CCOC(=O)C1CCCN(S(=O)(=O)c2cc(Br)cc3c2N(C(=O)C2CC2)CC3)C1 (stereo not given)	–	–	2.9	–	–
CCn1ncc(/C=N\NC(=O)c2cc(-c3ccc(C)cc3C)nc3ccccc23)c1C	89.6	–	–	96.8	–
CCN1CCN(C2CCN(C(C)=O)CC2)CC1	–	–	–	–	–
CCn1c(C)c(C(C)=O)c(SC)nc1=S	–	–	–	–	–
Cc1cccc(NC(=O)CSCc2c(C)noc2C)c1C	74	–	–	–	–
Cc1cc(NC(=O)Cn2cnc3c2c(=O)n(C)c(=O)n3C)n(-c2ccccc2)n1	–	–	–	–	–
SMILES	CYP2C19 inhib	CYP2C19 act	CYP2C9 act	CYP2C9 inhib	PLAP activator
COc1cc(C2C3C(=O)N(c4ccccc4)C(=O)C3ON2c2ccccc2)cc(OC)c1OC (stereo not given)	50	–	–	–	–
COc1ccc(N2CCN(C(CNS(=O)(=O)c3cccs3)c3cccnc3)CC2)cc1 (stereo not given)	69	–	–	56	–
Cc1nc2c(cnn2-c2ccccc2Cl)c(=O)n1-c1ccc(C(C)C)cc1	–	–	–	–	–
O=C(Nc1cc(C(F)(F)F)ccc1N1CCCC1)c1ccc2c(c1)OCO2	69	–	–	77	–
CCOc1ccc(/C=N/NC(=O)c2ccc(Cn3cc([N+](=O)[O-])cn3)o2)cc1	–	–	–	59	–
O=C(OCn1nnc2ccccc2c1=O)c1cccnc1	–	–	–	–	–
CCOC(=O)N1CCN(Cc2nc3c(c(=O)[nH]c(=O)n3C)n2CCCc2ccccc2)CC1	–	–	–	–	–

Bioassay records deposited in PubChem by Sanford-Burnham Center for Chemical Genomics.
